Measured values: PubChem BioAssay (NCI)
“And” between values parts separate entries of the source, which are not always exact repeats. Identical values can stand only once. The panel holds about 83,000 compounds, 20% with a hit somewhere; the sample as a whole holds those more often.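 Cell lines were cultured in 96-well plates, exposed to a single compound concentration, and assessed for percent growth 48 hours later.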 The source made the active and inactive calls. How the source made its calls: active means growth percent below 10; inactive means the rest.

What was measured:
Assay in all cases: NCI-60 one-dose screen, 48 h (100 = growth as untreated, 0 = no growth, -100 = all killed)
K-562 leukemia = system: K-562 leukemia
MDA-MB-231 breast = system: MDA-MB-231 breast
RXF 393 renal = system: RXF 393 renal
SF-268 CNS = system: SF-268 CNS
SF-295 CNS = system: SF-295 CNS
SF-539 CNS = system: SF-539 CNS
UACC-257 melanoma = system: UACC-257 melanoma
M14 melanoma = system: M14 melanoma
HCT-15 colon = system: HCT-15 colon
MALME-3M melanoma = system: MALME-3M melanoma

Measured: growth

CCCCCCCCCCCC1CCCC(C)N1 (configuration not stated)
inactive: MDA-MB-231 breast; 10 µM unless noted 72% | RXF 393 renal; 10 µM unless noted 77.7% | SF-268 CNS; 10 µM unless noted 73.5% | SF-295 CNS; 10 µM unless noted 100% | SF-539 CNS; 10 µM unless noted 97.5% | UACC-257 melanoma; 10 µM unless noted 77.3% | M14 melanoma; 10 µM unless noted 95.3% | HCT-15 colon; 10 µM unless noted 27.7%
active: K-562 leukemia; 10 µM unless noted 6.23%

CC[n+]1c(-c2ccccc2)c2cc(N)ccc2c2ccc(N)cc21
inactive: K-562 leukemia; 10 µM unless noted 39% | MDA-MB-231 breast; 10 µM unless noted 33.1% | SF-295 CNS; 10 µM unless noted 13.6% | M14 melanoma; 10 µM unless noted 33% | HCT-15 colon; 10 µM unless noted 88.9%
active: MALME-3M melanoma; 10 µM unless noted -25% | RXF 393 renal; 10 µM unless noted -16.7% | SF-268 CNS; 10 µM unless noted -26.3% | SF-539 CNS; 10 µM unless noted -12.7% | UACC-257 melanoma; 10 µM unless noted -19.3%

S=C(SSC(=S)N1CCCCC1)N1CCCCC1
inactive: K-562 leukemia; 10 µM 102% | MALME-3M melanoma; 10 µM 124% | MDA-MB-231 breast; 10 µM 104% | RXF 393 renal; 10 µM 114% | SF-268 CNS; 10 µM 101% | SF-295 CNS; 10 µM 97.3% | SF-539 CNS; 10 µM 104% | UACC-257 melanoma; 10 µM 87.7% | UACC-257 melanoma; 100 µM 40.5% | M14 melanoma; 10 µM 92.6% | HCT-15 colon; 10 µM 90.1%
active: K-562 leukemia; 100 µM -13.7% | MALME-3M melanoma; 100 µM -76.9% | MDA-MB-231 breast; 100 µM -35.8% | RXF 393 renal; 100 µM -15.7% | SF-268 CNS; 100 µM 0.593% | SF-295 CNS; 100 µM 1.68% | SF-539 CNS; 100 µM -61.6% | M14 melanoma; 100 µM -49.6% | HCT-15 colon; 100 µM 5.6%

CC(=O)O[C@H]1C[C@@H]2OC3C=C(C)CCC3(C)[C@@]1(C)[C@@]21CO1 (some centres not stated)
active: K-562 leukemia; 10 µM unless noted 3.64% and -17.5% | MALME-3M melanoma; 10 µM unless noted -35.1% and -36% | MDA-MB-231 breast; 10 µM unless noted -12.8% and -34.4% | RXF 393 renal; 10 µM unless noted -21.4% and -34.9% | SF-268 CNS; 10 µM unless noted 1.16% and -20.3% | SF-295 CNS; 10 µM unless noted -26.1% and 0.436% | SF-539 CNS; 10 µM unless noted -24.5% and -26.6% | UACC-257 melanoma; 10 µM unless noted -26% and -33.7% | M14 melanoma; 10 µM unless noted -81.2% and -64.8% | HCT-15 colon; 10 µM unless noted -0.358% and -0.281%

Oc1cccc2cccnc12
inactive: K-562 leukemia; 10 µM unless noted 44.2% and 106% and 102% | MALME-3M melanoma; 10 µM unless noted 96.3% and 98.2% | MDA-MB-231 breast; 10 µM unless noted 92.9% and 109% and 101% | RXF 393 renal; 10 µM unless noted 95.7% and 104% and 112% | SF-268 CNS; 10 µM unless noted 80% and 101% | SF-295 CNS; 10 µM unless noted 99.7% and 108% and 115% | SF-539 CNS; 10 µM unless noted 113% and 90.2% | UACC-257 melanoma; 10 µM unless noted 80.1% and 98.6% and 111% | M14 melanoma; 10 µM unless noted 76% and 102% and 94.3% | HCT-15 colon; 10 µM unless noted 64.3% and 110% and 97.1%

COc1cccc2c1cc([N+](=O)[O-])c1c(C(=O)O)cc3c(c12)OCO3
inactive: K-562 leukemia; 10 µM unless noted 73.5% and 67.8% | MALME-3M melanoma; 10 µM unless noted 106% and 98.7% | MDA-MB-231 breast; 10 µM unless noted 88.4% and 106% | RXF 393 renal; 10 µM unless noted 49.1% and 101% | SF-268 CNS; 10 µM unless noted 45.9% and 113% | SF-295 CNS; 10 µM unless noted 44.9% and 90.4% | SF-539 CNS; 10 µM unless noted 71.9% and 90% | UACC-257 melanoma; 10 µM unless noted 97.7% and 111% | M14 melanoma; 10 µM unless noted 84.5% and 99% | HCT-15 colon; 10 µM unless noted 69.3% and 105%

Cc1c(N)nc([C@H](CC(N)=O)NC[C@H](N)C(N)=O)nc1C(=O)N[C@H](C(=O)N[C@H](C)[C@@H](O)[C@H](C)C(=O)N[C@H](C(=O)NCCc1nc(-c2nc(C(=O)NCCC[S+](C)C)cs2)cs1)[C@@H](C)O)C(OC1OC(CO)C(O)C(O)C1OC1OC(CO)C(O)C(OC(N)=O)C1O)c1cnc[nH]1 (some centres not stated)
active: SF-295 CNS; 10 µM unless noted 8.69% [2.5 µM] | SF-539 CNS; 10 µM unless noted -48.7% [2.5 µM]
inactive: K-562 leukemia; 10 µM unless noted 65.8% [2.5 µM] | MALME-3M melanoma; 10 µM unless noted 45.9% [2.5 µM] | MDA-MB-231 breast; 10 µM unless noted 99.2% [2.5 µM] | RXF 393 renal; 10 µM unless noted 20.5% [2.5 µM] | SF-268 CNS; 10 µM unless noted 61.6% [2.5 µM] | UACC-257 melanoma; 10 µM unless noted 31.9% [2.5 µM] | HCT-15 colon; 10 µM unless noted 67.8% [2.5 µM]

C[C@]12CC[C@H](O)CC1=CC[C@@H]1[C@@H]2CC[C@]2(C)C(=O)CC[C@@H]12
inactive: K-562 leukemia; 10 µM unless noted 80.5% | MALME-3M melanoma; 10 µM unless noted 80.9% | MDA-MB-231 breast; 10 µM unless noted 106% | RXF 393 renal; 10 µM unless noted 110% | SF-268 CNS; 10 µM unless noted 106% | SF-295 CNS; 10 µM unless noted 102% | SF-539 CNS; 10 µM unless noted 100% | UACC-257 melanoma; 10 µM unless noted 102% | M14 melanoma; 10 µM unless noted 101% | HCT-15 colon; 10 µM unless noted 99.7%

CO[C@H](/C(C)=C/C=C/C(C)=C/c1coc(C)n1)[C@H](C)[C@H]1C[C@@H](O)[C@@]2(C)O[C@H]2/C=C/[C@@H](C)[C@@H]2C[C@@H](CC(=O)O2)C[C@H]2O[C@@H]2C(=O)O1
active: K-562 leukemia; 10 µM unless noted -31.6% | SF-295 CNS; 10 µM unless noted -13.3% | SF-539 CNS; 10 µM unless noted -19.2% | M14 melanoma; 10 µM unless noted -0.709% | HCT-15 colon; 10 µM unless noted -31%
inactive: MALME-3M melanoma; 10 µM unless noted 15.2% | MDA-MB-231 breast; 10 µM unless noted 25.9% | RXF 393 renal; 10 µM unless noted 13.7% | SF-268 CNS; 10 µM unless noted 32.5% | UACC-257 melanoma; 10 µM unless noted 19.1%

COC1=C(C)C(=O)C2=C(C1=O)C(CO)N1C(C#N)C3CC4C(C1C2N1CCOC41)N3C (configuration not stated)
active: K-562 leukemia; 10 µM unless noted -45.3% | MALME-3M melanoma; 10 µM unless noted -97.4% | MDA-MB-231 breast; 10 µM unless noted -11.9% | RXF 393 renal; 10 µM unless noted -88.9% | SF-268 CNS; 10 µM unless noted -13.6% | SF-295 CNS; 10 µM unless noted -29.7% | SF-539 CNS; 10 µM unless noted -60.3% | UACC-257 melanoma; 10 µM unless noted 2.61% | M14 melanoma; 10 µM unless noted -85.9% | HCT-15 colon; 10 µM unless noted -29.8%

CC[C@](O)(C(=O)O)c1cc2n(c(=O)c1CO)Cc1cc3ccccc3nc1-2
inactive: MDA-MB-231 breast; 10 µM unless noted 34.5%
active: K-562 leukemia; 10 µM unless noted -27.9% | MALME-3M melanoma; 10 µM unless noted -38.2% | RXF 393 renal; 10 µM unless noted 9.87% | SF-268 CNS; 10 µM unless noted 8.53% | SF-295 CNS; 10 µM unless noted -13.2% | SF-539 CNS; 10 µM unless noted -48.2% | UACC-257 melanoma; 10 µM unless noted 0.116% | M14 melanoma; 10 µM unless noted -26.5% | HCT-15 colon; 10 µM unless noted -5.77%

Cc1cc(N=Nc2ccccc2C)ccc1N
inactive: K-562 leukemia; 10 µM unless noted 65.7% | MALME-3M melanoma; 10 µM unless noted 68.6% | MDA-MB-231 breast; 10 µM unless noted 75.1% | RXF 393 renal; 10 µM unless noted 99.6% | SF-268 CNS; 10 µM unless noted 47.3% | SF-295 CNS; 10 µM unless noted 83.9% | SF-539 CNS; 10 µM unless noted 48.9% | UACC-257 melanoma; 10 µM unless noted 132% | HCT-15 colon; 10 µM unless noted 84.9%

CC1=C(CO)C2=C(C)C3(CC3)[C@@](C)(O)C(=O)C2=C1
active: MALME-3M melanoma; 10 µM unless noted -87.5% | MDA-MB-231 breast; 10 µM unless noted 4.5% | RXF 393 renal; 10 µM unless noted 8.42% | SF-268 CNS; 10 µM unless noted 4.48% | SF-295 CNS; 10 µM unless noted -8.22% | SF-539 CNS; 10 µM unless noted -62.8% | UACC-257 melanoma; 10 µM unless noted -1.44% | M14 melanoma; 10 µM unless noted -59.3% | HCT-15 colon; 10 µM unless noted -22.2%
inactive: K-562 leukemia; 10 µM unless noted 26.3%

COc1ccccc1/C=C(/C)[N+](=O)[O-]
-1.25% (active) and 116% (inactive): RXF 393 renal; 10 µM unless noted
inactive: K-562 leukemia; 10 µM unless noted 39.9% and 97.5% | MALME-3M melanoma; 10 µM unless noted 72.8% and 89.3% | MDA-MB-231 breast; 10 µM unless noted 70% and 105% | SF-268 CNS; 10 µM unless noted 80.5% and 99.1% | SF-295 CNS; 10 µM unless noted 102% and 94.6% | SF-539 CNS; 10 µM unless noted 88% and 96.8% | UACC-257 melanoma; 10 µM unless noted 80.9% and 75% | M14 melanoma; 10 µM unless noted 79.2% and 95% | HCT-15 colon; 10 µM unless noted 32.3% and 99.8%
